We go through 84 sequences from the OligoGym collection.

What all share (assay): pooled miR-30 sensor sort-seq; sequence = guide strand
What all share (conditions): shRNA

For test [1], the target named is TMEM200C.
The target of test [2] is TMEM156.
Test [3] has as its target TMEM158.
Test [4] has as its target TMEM18.
Test [5] deals with TMEM218.
For test [6], the target named is TMEM8B.
Test [7] deals with TMEM231.
The target of test [8] is TMEM70.
In test [9] the target is TMEM42.
Test [10] addresses TNFAIP6.
Test [11] has as its target TNPO2.
The target in test [12] is TNKS.
Test [13] has as its target TNKS2.
The target of test [14] is TNP2.
Further: reference of the scale not given here.

In turn, TTGAGCTTGTCAGAGTGCAGGT showed a sensor-assay potency score (higher = more potent) in test [1] of 0.387.
On to TTGTTGATCTTCCAGTGTGGTT, for which the sensor-assay potency score (higher = more potent) in [2] was -1.08.
In the case of ATTTTGGTCTTCTTGTCCCGGT, in test [1], the sensor-assay potency score (higher = more potent) is -0.495.
TCGCACTGGAAGCCCCGCGGGC gave a sensor-assay potency score (higher = more potent) in test [3] of -1.57.
In [4], ATCTGTAGTCTGTAGCTTCGGG came in with a sensor-assay potency score (higher = more potent) of -0.359.
Turning to TTGACCAGCTACTGCGTCCAAG, the sensor-assay potency score (higher = more potent) in test [1] is -1.14.
Regarding TTCTTGTCCCGGTTCTCGTGGA, in [1], the sensor-assay potency score (higher = more potent) is -0.413.
TCCAGTTCTTCTTCTACCCCTA had a sensor-assay potency score (higher = more potent) in [1] of -0.433.
On to AAGAGCAGTAGGTCGCACTGGA, for which the sensor-assay potency score (higher = more potent) in [3] was 0.351.
In turn, TCTTAACTTCCACTTCTGGGGC returned a sensor-assay potency score (higher = more potent) in test [5] of -0.618.
For the sequence TTTGCTGCCACTGCTACTGCTG, the sensor-assay potency score (higher = more potent) in test [1] was -0.287.
The same measure, in the same setting: to TTGTAAACTGCCTCTGCACCGG belongs -0.336.
The sequence TAGCTTCGGGAGGACAAGCAGG had a sensor-assay potency score (higher = more potent) in [4] of -1.33.
The sequence TAACGATAACTACAGCACGAAG showed a sensor-assay potency score (higher = more potent) in [3] of -1.77.
As to TTTCACCACCACCACGTCGTTC, the sensor-assay potency score (higher = more potent) in test [1] was -1.27.
Sequence ATAACCACAATGATCATGGCAT displayed a sensor-assay potency score (higher = more potent) in test [4] of 0.502.
Regarding TAGTTTATCGATTTCTCCTTGC, in [2], the sensor-assay potency score (higher = more potent) was -0.128.
With TCTGTAGTCTGTAGCTTCGGGA, the sensor-assay potency score (higher = more potent) in [4] is -0.977.
Consider TACGGTTCAGCCGCCAGCCCGG, for which, in [3], the sensor-assay potency score (higher = more potent) was -1.31.
In turn, TTAAACATCTGCTTTTCGGAAC came in with a sensor-assay potency score (higher = more potent) in [3] of -0.542.
In test [1], AATCATGATGAGTTTCTCCTTG displayed a sensor-assay potency score (higher = more potent) of -0.235.
Consider TATAAAACAAATACACAGGATT, for which, in test [3], the sensor-assay potency score (higher = more potent) was -0.653.
TTGGCTTTCCGCTTGCGCTTGG displayed a sensor-assay potency score (higher = more potent) in [1] of 0.0739.
The sequence TATTTAAATAAAACAACGGTTT displayed a sensor-assay potency score (higher = more potent) in test [4] of -1.16.
Regarding TGATGTTGCACGGCGCCGCCGC, the sensor-assay potency score (higher = more potent) in test [3] was -0.887.
Consider TTTTGGTCTTCTTGTCCCGGTT, for which, in test [1], the sensor-assay potency score (higher = more potent) was -1.07.
For the sequence TATAGAAATGAACATCCCCCTG, the sensor-assay potency score (higher = more potent) in test [4] is -1.12.
Sequence TAGACTAAGATGACTAGACACA returned a sensor-assay potency score (higher = more potent) in [4] of -0.939.
Regarding TCCAGGCTGAAGTCTAGGCAGC, in test [3], the sensor-assay potency score (higher = more potent) is -1.79.
Sequence TTGCGCTTGGGTATCTGGCTTG had a sensor-assay potency score (higher = more potent) in test [1] of -0.405.
In turn, TTTATCGATTTCTCCTTGCTTG yielded a sensor-assay potency score (higher = more potent) in test [2] of 0.0129.
Consider TTTTCTGCCATGAATCTAGGGC, for which the sensor-assay potency score (higher = more potent) in test [3] was -0.129.
Same read-out and setting: for TAGCAATTTAATCTTTTTGTTT the value was -1.1.
For the sequence TATTTCGAAAATAATCTCCAGT, the sensor-assay potency score (higher = more potent) in test [4] is -0.177.
As to AAGCACTGCTGTCTCTGTCTGT, the sensor-assay potency score (higher = more potent) in [6] was -0.532.
Turning to TAAGAAATGACTTCCACAGGGT, in test [7], the sensor-assay potency score (higher = more potent) was 0.705.
For the sequence TTTTGTAATAAAGTGAAGCAGC, in test [8], the sensor-assay potency score (higher = more potent) is -0.766.
On to AACACGAAGATCTTGATTCTTT, for which, in test [7], the sensor-assay potency score (higher = more potent) was -0.0929.
In test [6], TAAGATGCAGACACCACCGCAT came in with a sensor-assay potency score (higher = more potent) of 0.345.
TAAACAAACATCATTCTCTGGA displayed a sensor-assay potency score (higher = more potent) in test [8] of 0.0797.
Still for that read-out and setting: to TACAATCGAATGACATAGCCTT belongs 0.02.
With TAGCCCAGGAAGGCCGAGCTGA, the sensor-assay potency score (higher = more potent) in test [9] was -1.22.
Still for that read-out and setting: for TAGAGTTACATGACTGGCTTTT the value was -0.949; for TTGAATACGCCCCAAAAGCGGC, -1.46.
Still for that read-out and setting: to TAGAACACTGCTGCAGCTGCAC belongs -0.354.
TTTAAGAATCGAACATATCCTT returned a sensor-assay potency score (higher = more potent) in test [8] of 0.136.
TAATACATAAGCATGACACAGA had a sensor-assay potency score (higher = more potent) in test [9] of 0.407.
In [7], TTCTGAAACACGAAGATCTTGA had a sensor-assay potency score (higher = more potent) of 0.224.
In [7], TCTCTAGTCGAAACGAGCGGGA had a sensor-assay potency score (higher = more potent) of -0.413.
Consider TAACAATCAGTCACTAACGGAA, for which the sensor-assay potency score (higher = more potent) in test [8] was -0.91.
Sequence TTGAAAAAGTCACTGTGACAGA returned a sensor-assay potency score (higher = more potent) in test [9] of -0.719.
Same read-out and setting: to TACGCGGTCGCGGACACGGCGC belongs -1.65.
On to TAGCTGGTAACCACAGCCCCGG, for which, in test [6], the sensor-assay potency score (higher = more potent) was -1.14.
TGAAGGTGTAGACTGCAGCTTC: in [6], the sensor-assay potency score (higher = more potent) was -0.202.
Regarding TAGGTGAGCGCATCTGCACTGT, the sensor-assay potency score (higher = more potent) in test [6] is -0.509.
As for TTAACAATCAGTCACTAACGGA, in test [8], the sensor-assay potency score (higher = more potent) was -0.588.
On the same count and under the same terms, for TTTATTATAAACAAACATCATT the value was -1.08.
Turning to TGTAGAAGTAGTTGTCCCGGGT, the sensor-assay potency score (higher = more potent) in test [6] worked out at 0.134.
In the case of TAAACCCATGCTCACCTCGCTG, the sensor-assay potency score (higher = more potent) in test [9] is -1.26.
The sequence TCCATACAGCACATAGCCCAGG had a sensor-assay potency score (higher = more potent) in test [9] of -1.77.
In the case of TTAAGAATCGAACATATCCTTC, the sensor-assay potency score (higher = more potent) in [8] is -0.465.
TTCTCTAGTCGAAACGAGCGGG showed a sensor-assay potency score (higher = more potent) in test [7] of 0.0646.
In the case of TGGATTAGGGTGAGTCCGCAGA, in test [9], the sensor-assay potency score (higher = more potent) is -1.31.
Consider AAACCCATGCTCACCTCGCTGC, for which the sensor-assay potency score (higher = more potent) in [9] is -0.311.
With TTCTTCTCTAGTCGAAACGAGC, the sensor-assay potency score (higher = more potent) in test [7] is -1.58.
Regarding TATCTATGCATGACAGTTTGGG, in test [6], the sensor-assay potency score (higher = more potent) is -0.202.
ATAATTGTGTGTGCGCAGCAGC returned a sensor-assay potency score (higher = more potent) in test [6] of -0.93.
The same measure, in the same setting: for TAGAAGTGGACAGAGAAGGTGT the value was 0.765.
In the case of TTTCACACCAAACACTGCTCGG, in test [8], the sensor-assay potency score (higher = more potent) was -0.271.
The sequence AATAAGGAACACTCCTCCCCAC displayed a sensor-assay potency score (higher = more potent) in test [9] of 0.0225.
In turn, TCCATGTCGGTCAAGCTGCAGA yielded a sensor-assay potency score (higher = more potent) in test [6] of -1.7.
Sequence TAGCATTGTAGGTAATGGCTTT registered a sensor-assay potency score (higher = more potent) in test [8] of -0.0699.
The sequence TGGTGAAACACTGTACTCGTTT returned a sensor-assay potency score (higher = more potent) in test [8] of -0.765.
The same measure, in the same setting: to TTAACTAACAGTGATTTTGTTT belongs -0.473.
TTATCTATGCATGACAGTTTGG displayed a sensor-assay potency score (higher = more potent) in test [6] of -0.348.
On the same count and under the same terms, to ATGTAGAAGTAGTTGTCCCGGG belongs -0.575.
Take TATCTTCGTACTCATTTGGGAA: the sensor-assay potency score (higher = more potent) in [10] is -0.842.
In the case of TTGAGTGTCTTCCCATAGCAAG, the sensor-assay potency score (higher = more potent) in test [10] is -1.58.
TTCTCTAGAATTGCTGACCCAG displayed a sensor-assay potency score (higher = more potent) in test [11] of -0.678.
As to ATGAACATCAGCACCATGCTGA, the sensor-assay potency score (higher = more potent) in test [12] was found to be 0.272.
In test [13], TTTTGATTCGAGTAACATCAGC gave a sensor-assay potency score (higher = more potent) of -1.09.
As for TCTGTCTGCAACTCTGGCTGAA, the sensor-assay potency score (higher = more potent) in test [14] was -0.415.
With TTACAGTTTCGACATCTCCAGC, the sensor-assay potency score (higher = more potent) in [13] was -0.869.
In test [12], TGTTCTACAACATCCTTCCTTC displayed a sensor-assay potency score (higher = more potent) of 0.712.
